ChEMBL document CHEMBL4513216, “Probing the Open Global Health Chemical Diversity Library for Multistage-Active Starting Points for Next-Generation Antimalarials” (ACS Infect Dis, 2020)
About 2,700 (4%) of roughly 68,000 compounds showed an effect of 50% or more. The list comes from a sample in which strong results are over-represented; it also holds similar structures and randomly drawn compounds.

Each molecule was assayed on Plasmodium berghei (assay: Screen against P. berghei liver stage (PbLuc), transformed with Luciferase, at 2uM). Conditions: tested at 2 uM.
Type: functional, HepG2

Compound | INHIBITION
CCOCC(O)CN1CCN(C(=O)CC(C)C)CC1 (configuration not stated) | -38.96%
CC1(C)CC1(C(=O)N1CC(c2cccnc2)C1)c1ccccc1F (configuration not stated) | 14.82%
OCCNc1nc(Nc2ccccc2)c2nccnc2n1 | 4.64%
Cc1cc(C)n(CC(C)NC2CCN(Cc3cccc(O)c3)CC2)n1 (configuration not stated) | 32.71%
FC(F)(F)c1cccc(N2CCC(NCc3cccnc3)CC2)c1 | 47.23%
O=C(NCCn1ccc(-c2ccncc2)n1)C1CC1 | -19.3%
CCC(CC)CNCC1(S(C)(=O)=O)CCOCC1 | 59.99%
CCSC(C)c1nc(-c2ccc(C)nn2)no1 (configuration not stated) | 66.4%
CN(CC(=O)N1CCC(COc2ccccc2)CC1)c1cnccn1 | 52.47%
Cc1nc(CN(C)c2nccc(C(F)(F)F)n2)cs1 | 60.13%
CC(C)c1nc(C2CCCN2C(=O)CCn2cncn2)no1 (configuration not stated) | -15.92%
COc1cc(C(=O)NS(=O)(=O)c2cccc(C#N)c2)cc(OC)c1Br | 41.76%
Cc1cccc(CN2CCCC2c2cccc(CCC(=O)O)n2)c1 (configuration not stated) | -46.81%
Cc1nc(C)n(CC2CCCN(Cc3nnc(-c4ccco4)o3)C2)n1 (configuration not stated) | 22.51%
COc1ccc(-c2nnc(SC(C)C(N)=O)[nH]2)c(OC)c1 (configuration not stated) | -61.3%
CC(C)(C)OC(=O)NCC1CCCCN1Cc1ccccn1 (configuration not stated) | -43.28%
Cn1ncnc1NCc1ccccc1Cl | 6.75%
CCN1CCN(S(=O)(=O)N2CCc3ccccc3C2)[C@H]2CS(=O)(=O)C[C@H]21 | 25.37%
CCOC(=O)CC(C)Nc1nc(C(C)(C)C)nc2c1cnn2C (configuration not stated) | -70.6%
CN1C(=O)CCC12CCN(c1ccc(C#N)cn1)CC2 | 5.22%
O=C(c1cccs1)N1CCC(n2nc(-c3ccco3)ccc2=O)CC1 | 38.1%
CCc1nc2n(n1)CC(NCc1cc(OC)c3c(c1)OCO3)CC2 (configuration not stated) | 40.24%
CC1c2ccsc2CCN1Cc1cc2c(cc1O)OCO2 (configuration not stated) | 12.7%
COCc1cc(NCCc2ccc(S(N)(=O)=O)cc2)n2nccc2n1 | 32.88%
O=c1[nH]c(NC2CCCC2)nc2nccc(-c3ccsc3)c12 | -18.11%
CC(C)c1ccc(CN2C(=O)C3(CCNCC3)Nc3ccccc32)cc1 | 6.72%

Compound | INHIBITION
Cc1cccc(-n2nc(CC(C)C)nc2CCC(=O)N(C)C)c1 | 8.13%
CO[C@@H]1CC[C@@H](NC(=O)c2ccc(OCCN3CCCC3)cc2)[C@H]1O | -1.51%
CCOCC1CN(CC2CC2)Cc2nn(C)cc21 (configuration not stated) | 4.99%
CCO[C@@H]1CCN(C(=O)c2ccnnc2)[C@@H]1Cc1cnn(C)c1 | 18.15%
CS(=O)(=O)NCc1ncn2c1CN(CCN1CCCC1)CCC2 | 10.64%
CC(C)NS(=O)(=O)c1cc(C(=O)O)cc(-c2ccc3c(c2)OCO3)c1 | -12.67%
CCc1[nH]c2c(CNC(=O)C3CCC(=O)NC3)cc(C)cc2c1C (configuration not stated) | 11.37%
O=S(=O)(c1c(Cl)nc2sccn12)N1CCC2(CCNCC2)C1 | 27.17%
CC(=O)Nc1nc(COc2nc(C)no2)cs1 | -4.89%
CC(CCN(C)C)NC(=O)c1cccc(C(F)(F)F)c1F (configuration not stated) | 52.38%
CCc1nc(C(=O)N2CCCCC2)nn1-c1ccccc1Cl | -41.76%
CO[C@@H]1CC[C@H]2[C@H]1OCCN2CCOCc1ccccc1 | 3.11%
CCN1CCC2(CC1)CC(NCc1cccs1)c1ccccc1O2 (configuration not stated) | -5.2%
CCCS(=O)(=O)NC(=O)c1ccc(Br)o1 | 56.8%
CCc1nc(C2CCCN(C(=O)c3cccc(C(N)=O)c3)C2)no1 (configuration not stated) | -12.41%
CC(C)CC(O)C1CCN(C(=O)c2ccc(C(F)(F)F)nc2O)CC1 (configuration not stated) | 72.05%
CN(C)CCCNCCC(Cc1ccccc1)C1CCOC(C)(C)C1 (configuration not stated) | -18.52%
COc1cccc(CC(=O)N2CCCC2c2nc(C)c(C)c(O)n2)c1 (configuration not stated) | 55.74%
Clc1ccc(-c2nnc([C@H]3CCN(C4CCCCC4)C3)o2)cc1 | -57.27%
Cc1ccoc1C(=O)N1C[C@@H](OCC2CC2)[C@H]2OCCC[C@H]21 | 8.25%
CCc1n[nH]c(C2CN(Cc3csc(COC)n3)CCO2)n1 (configuration not stated) | 12.58%
Cc1cc(C(=O)N2CC[C@@]3(C[C@@H](NS(C)(=O)=O)CCO3)C2)no1 | 19.51%
c1ccc(-c2nc(CCNCc3cccnc3)co2)cc1 | 30.88%
Cc1ccc(C2COCCN2C(=O)c2ccc(F)c(F)c2)o1 (configuration not stated) | 70.24%
COc1ccccc1Oc1ncccc1CNC(=O)[C@H](N)CC(C)(C)C | 62.39%
c1cn(Cc2nnc(C3CCN(C4CCOCC4)CC3)n2C2CC2)cn1 | 24.88%

Compound | INHIBITION
Cc1[nH]n(C)c2nc(=O)cc(C(F)(F)C(F)(F)F)c1-2 | -69.92%
O=C(c1ccc[nH]1)N1CCc2onc(COc3cccnc3)c2C1 | -39.67%
NC(=O)NCC(=O)N1CCCC(c2nccn2Cc2ccncc2)C1 (configuration not stated) | 16.1%
CCn1ccc(NC(=O)C2CCC(=O)N2Cc2ccc(C)o2)n1 (configuration not stated) | 45.14%
COc1ccccc1[C@@H]1CN(Cc2c(C)noc2C)C[C@H]1C(=O)O | 68.39%
CC(C)N(CCCNC(=O)C1CCCN(C(N)=O)C1)S(C)(=O)=O (configuration not stated) | 26.18%
Cc1ccc(N2CCCC(NCC(=O)Nc3cc(C)no3)C2)nn1 (configuration not stated) | 6.3%
CC(C)CN1CC2(CCN(C(=O)c3nc4ncccn4n3)CC2)CC1=O | -47.52%
O=S(=O)(Cc1cccc(Cl)c1)CC(O)Cn1cccn1 (configuration not stated) | -17.17%
CC(c1cccnc1)N(C)Cc1ccccn1 (configuration not stated) | -18.23%
CC(NC(=O)c1ccoc1)C(=O)N(C)Cc1ccsc1 (configuration not stated) | -56.89%
CC(C)[C@@H]1CN(C(=O)CCc2ccc(F)cc2)C[C@H]1C(=O)O | 18.63%
Cc1cc(N2CCc3c(ncn3C3CC3)C2)nc(N)n1 | -25.22%
CCN(C(=O)CN(CC(N)=O)C(C)C)C1=CCCC1 | 25.21%
CN(CCCOc1ccc(F)cc1)S(=O)(=O)c1cnn(C)c1 | -6.65%
Cn1ccnc1CN1CCC2(CC1)CN(c1cncnc1)C(=O)CO2 | 7.71%
CCn1c(=O)nc(N)c2c(-c3ccc(OC)cc3)csc21 | -37.19%
Cc1cnc2c(S(=O)(=O)NCC3CCOC3)cccc2c1 (configuration not stated) | 1.61%
Cc1nc(C(C)C)ncc1C(=O)N1CCc2c(nc(N(C)C)[nH]c2=O)C1 | 55.36%
Cn1nc2c(cc1=O)CN(Cc1nc(-c3ccccn3)no1)CC2 | 50.75%
COCc1nc(C(=O)N2CCCC(n3ccnc3C)C2)cs1 (configuration not stated) | 53.69%
Cc1cc(CN(C)C(=O)NC2CCCC2)no1 | 29.12%
CC(=O)N1CC[C@H](c2nnc(Cc3c[nH]c4ccccc34)o2)C1 | 26.01%
CCN1C[C@H]2CCN(C(=O)NC)CC[C@H]2S1(=O)=O | -11.73%
O=c1[nH]c2cn(-c3ccc(F)cc3)c(=O)n2n1Cc1cccc(Cl)c1 | 58%
O=C(N1CCOCC1)N1CCc2ncnc(NC3CCC3)c2CC1 | 24.36%

Compound | INHIBITION
O=C(Nc1ccc(N2CCOCC2)nc1)N1CCc2sccc2C1 | 57.59%
Cc1nc(CN(C)c2nccc(N(C)C)n2)cs1 | -13.89%
Cc1cc(CN2CCCC2c2noc(C)n2)no1 (configuration not stated) | -52.52%
CC(C)c1nc(CN(C)C2CCN(CCn3cc(C#N)cn3)C2)no1 (configuration not stated) | 60.09%
O=C1C(NS(=O)(=O)c2ccc(F)cc2)CCN1Cc1ccccc1 (configuration not stated) | 38.76%
Cc1cccc(CN2C[C@@H]3COC[C@]3(CNC(=O)c3cccn3C)C2)n1 | -26.91%
COCC(=O)NCc1cccc(OCCN(C)C2CCOCC2)c1 | 6.07%
O=C1O[C@@H]2CN(C3CCOCC3)C[C@@H]2N1CCc1cccc(Cl)c1 | 19.46%
CC(C)n1ncc2c1NC(=O)CC21C(=O)Nc2c(Cl)ccc(Cl)c21 (configuration not stated) | -40.36%
COc1ccc(NS(=O)(=O)C=c2[nH]c(=O)n3cccc3c2=O)cc1Cl | 1.52%
Cc1cc(C)n(CC2CCCN2C(=O)Cc2c(C)nn(C)c2C)n1 (configuration not stated) | -15.05%
Cc1c(C(=O)NC(C)C)nnn1-c1cccc(C(F)(F)F)c1 | -8.75%
Cc1cnn(C2CCCN(C(=O)c3ccc(O)nc3)C2)c1 (configuration not stated) | 45.83%
Cc1ccc(NC(=O)Nc2cnc(N3CCN(C)CC3)nc2)cc1 | -4.34%
COc1ccc(C)cc1CC(=O)NS(=O)(=O)c1ccc(C(N)=O)cc1 | 43.75%
O=C(c1cccc(F)c1)N1CCC2(CC1)CN(c1ccccn1)CCO2 | -29.13%
COc1ccccc1C(=O)Nc1ccc(OC2CCN(C)CC2)cc1 | 56.93%
N#Cc1cc2n(n1)CCN(C(=O)CCc1c[nH]c3ccccc13)C2 | 76.29%
Cc1csc(CN2CC[C@H]3C[C@H](c4nc(C)no4)O[C@@H]3C2)n1 | 18.32%
Cn1nc(Cn2cccn2)c2c1CN(Cc1ccsc1)C2 | 15.9%
O=C(O)C1CCCN(C(=O)CCn2ccc3c(Cl)cccc32)C1 (configuration not stated) | -23.9%
O=C1CO[C@@H]2CN(Cc3ccncc3)C[C@H]2N1Cc1ccncc1 | 31.76%
Cc1noc(C(C)C)c1C(=O)NCC(c1ccsc1)N(C)C (configuration not stated) | 63.95%
CC(C)c1cc(C(=O)N2CCc3nc(C4CCCN4)ncc3C2)cs1 (configuration not stated) | 67.83%
